# Rows were chosen to be rich in hits. Some 3% of all compounds tested hit in one or more screens of this group.
# GCN5L2 inh: qHTS Assay for Inhibitors of GCN5L2; Potency, µM (top dose mostly 58.9 µM), for the others: at the top dose activity change, negative = inhibition, actives largely listed as inhibitors; hit rate 0.21% among 390,000; Histone acetyltransferase KAT2A (Homo sapiens), Q92830; GCN5L2 HAT assay, ThioGlo1 CoA-SH fluorescence
# Target sequence (Q92830 whole entry, looked up): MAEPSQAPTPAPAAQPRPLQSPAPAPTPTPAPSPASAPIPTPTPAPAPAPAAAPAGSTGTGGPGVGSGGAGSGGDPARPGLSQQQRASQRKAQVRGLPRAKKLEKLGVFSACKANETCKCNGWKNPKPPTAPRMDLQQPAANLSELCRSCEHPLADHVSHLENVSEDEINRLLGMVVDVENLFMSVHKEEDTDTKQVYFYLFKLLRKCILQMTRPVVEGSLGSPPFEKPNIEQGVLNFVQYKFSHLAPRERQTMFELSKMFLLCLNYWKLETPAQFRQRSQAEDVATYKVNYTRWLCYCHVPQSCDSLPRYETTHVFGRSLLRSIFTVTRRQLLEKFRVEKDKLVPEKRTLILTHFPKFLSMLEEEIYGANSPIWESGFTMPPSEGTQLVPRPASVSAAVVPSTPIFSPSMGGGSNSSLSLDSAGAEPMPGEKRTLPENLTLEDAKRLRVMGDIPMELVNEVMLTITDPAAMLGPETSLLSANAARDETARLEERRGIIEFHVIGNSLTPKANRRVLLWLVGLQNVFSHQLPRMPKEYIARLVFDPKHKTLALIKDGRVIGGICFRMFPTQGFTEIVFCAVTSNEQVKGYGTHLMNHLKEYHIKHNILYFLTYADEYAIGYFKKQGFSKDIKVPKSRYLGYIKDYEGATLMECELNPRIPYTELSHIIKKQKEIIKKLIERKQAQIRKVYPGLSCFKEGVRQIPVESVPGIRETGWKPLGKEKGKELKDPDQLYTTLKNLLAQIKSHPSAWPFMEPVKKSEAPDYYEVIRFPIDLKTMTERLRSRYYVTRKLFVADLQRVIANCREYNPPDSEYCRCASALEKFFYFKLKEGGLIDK
#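 qHTS, 1536-well. 20nM enzyme, pH 7.5 HEPES/EDTA/Tween-20 buffer; 15 min compound preinc., RT. Start: 75uM H3(1-25), 70uM AcCoA, 50uM ThioGlo1. Read Ex340/Em540 at t=0 (autofluorescence flag) and t=20 min.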
# PLK1 PBD inh: qHTS for Inhibitors of PLK1-PDB (polo-like kinase 1 - polo-box domain): Primary Screen; Serine/threonine-protein kinase PLK1 (Homo sapiens), P53350; Potency, µM, without a hit: max response, negative = inhibition, usual class: inhibitors; hit rate 2.8% among 360,000; Plk1 PBD binding of FITC phosphopeptide, fluorescence polarization; note: series mostly up to about 57 µM; nearly all actives have a fitted effect of over 65% in size
# ALOX12 inh: Primary qHTS assay for inhibitors of human arachidonate 12S-lipoxygenase (ALOX12): Round 2. hit rate 1.1% among 580,000. AID 1671190, 2021. purified 12hLO, xylenol orange hydroperoxide absorbance. Potency, µM (titrated, usually from 108 µM), inactives show at the top dose activity change, negative = inhibition, actives largely listed as inhibitors
#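 Purified human 12hLO at 150 nM in 25 mM Hepes, 0.01% Triton X-100, pH 7.0, preincubated 15 min at room temperature with compound. Reaction started with 40 uM arachidonic acid, 30 min at room temperature. Hydroperoxide measured by Fe-xylenol orange, 573/405 nm absorbance ratio.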
# VDR inh: Inhibitors of the vitamin D receptor (VDR): qHTS. VDR-SRC2-3 peptide fluorescence polarization, 2 h. Potency, µM, for the others: max response, negative = inhibition, hits mostly inhibitors. hit rate 0.93% among 400,000. AID 504847, 2011
#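 FP read-out; VDR + SRC2-3 coactivator peptide; 23 nl compound by pintool; 2 h RT incubation; reagents held at 4 deg C, protected from light.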
# * marks the source's active call; other numbers are inactive results; ? = inconclusive; / = not tested or not shown; ! = not confirmed by another sample; [ ] = another dose, or the depositor's remark. Calls come from the whole dose curve; as a rule, active = well fitted curve in the direction sought with a large enough effect; inconclusive = small, poorly fitted or top-dose-only effect, or another doubt; inactive = no such curve, though single readings can be large; an effect the other way counts as inactive or inconclusive. % is set by controls: 0 for no effect and ±100 for the full control effect; potency is the fitted concentration of half-maximal effect.
SMILES,GCN5L2 inh,PLK1 PBD inh,ALOX12 inh,VDR inh
CNC(=O)Cn1nc(-c2ccc(C)cc2)c2ccccc2c1=O,-2%,12µM*,23%,?
COc1cc(-c2nc3c4c5c(sc4ncn3n2)CCCC5)ccc1OC(F)F,/,/,26%,/
COc1ccc(C2CC(=O)Nc3ccsc32)cc1OCC(N)=O (stereo not given),/,/,3%,/
COc1ccc(OCCN2CCC(C(=O)NC(c3ccc(Cl)cc3)c3cccnc3)CC2)cc1 (stereo not given),/,-5%,-6%,/
O=C(c1cc2ccccc2o1)c1cccs1,-3%,24µM*,0%,-9%
CCOc1ccccc1NC(=O)c1nc2ccccc2nc1N1CCOCC1,/,/,-24%,/
CCCC(=O)C1=C(N(C)c2ccccc2)CC(C)(C)CC1=O,-1%,-3%,?,2%
COc1ccc(Sc2nc(-c3ccccc3)ncc2C(=O)O)cc1,-7%,?,-66%,-4%
O=Cc1ccc(OCc2ccccc2)c(Cl)c1,/,/,14%,/
CC[C@@H]1C=C(C(=O)O)[C@H](c2ccc(OC)c(OC)c2)N1S(=O)(=O)c1ccc(C)cc1,0%,-22%,0%,-9%
CC1CCC(NC(=O)C23CC4CC(CC(C4)C2)C3)CC1 (stereo not given),/,/,23%,/
CCCCn1c(NC(=O)CC)c(C#N)c2nc3ccccc3nc21,-2%,-6%,0%,-5%
COc1ccccc1N1CCN([C@@H]2[C@H](O)[C@H](CO)O[C@@H]2CNC(C)C)CC1,/,/,20µM*,/
C/C(CCc1oc2ccc(C)cc2c1-c1ccc(C)o1)=N\O,/,/,40µM*!,/
COCCNC(=O)N1CCN(c2oc(-c3ccco3)nc2C#N)CC1,/,/,-17%,/
COc1cc2c(cc1OC)C(C1C(=O)CC(C)(C)CC1=O)N(C(=O)CCl)CC2 (stereo not given),-1%,70%,?,-4%
CCCCCn1c(COc2ccccc2Cl)n[nH]c1=S,/,/,28µM*,/
Clc1ccccc1-c1nccc(-n2ccnc2)n1,-29%,/,?,?
Cc1cc(NC(=O)C(C)C)ccc1Br,/,/,17%,/
O=C(CCS(=O)(=O)Cc1ccccc1)Nc1cc(C(F)(F)F)ccc1Cl,/,/,3%,/
Cc1cccc(OCc2nnc(SCC(=O)Nc3ccc(C)cc3C)o2)c1,-4%,/,35µM*,2%
COc1cccc(N2CCN(c3nc(C(=O)NCc4cccc(C)c4)cs3)CC2)c1,/,/,15%,/
O=C(Nc1nc(-c2ccc3c(c2)Cc2ccccc2-3)cs1)c1ccccc1,-4%,-4%,?,2%
O=S(=O)(NC1CCSc2c(F)cccc21)c1ccc(F)cc1 (stereo not given),/,/,-5%,/
CC(=NNC(=S)N1CCCCC1)c1ccccn1,/,?,45µM*,/
SMILES,GCN5L2 inh,PLK1 PBD inh,ALOX12 inh,VDR inh
COc1cc(N(C)C)cc(CN(C)CCc2ccc([N+](=O)[O-])cc2)c1O,?,/,/,2.5µM*
CC(C)c1ccccc1NC(=O)C1CC2CCC1C2 (stereo not given),/,/,-3%,/
CCN(CC)S(=O)(=O)c1ccc(C(=O)Nc2ccc(Cc3ccncc3)cc2)cc1,-1%,-18%,-1%,3%
C/C(CCC1CC(C)OC1=O)=N/Nc1nc(-c2ccccc2)cs1 (stereo not given),-13%,30µM*,?,45µM*
CCOC(=O)c1c(/N=C/N(C)C)sc(/C=N/Nc2ccccc2)c1-c1ccc(Cl)cc1,-4%,30µM*,?,?
CCn1c(SCc2nc(N)nc(Nc3ccccc3)n2)nnc1C1CC1,/,/,-16%,/
COC(=O)c1c(NC(=O)Cc2ccccc2)sc2c1C(C(=O)OC)CC2 (stereo not given),-12%,17µM*,-13%,14%
COc1cc(C(=O)Nc2ccccc2)nc2ccc(Cl)cc12,/,/,1%,/
Cc1cccc(N2CCN(C(=O)c3ccc4c(c3)NC(=O)C(CSCc3cccc(F)c3)N4)CC2)c1C (stereo not given),28µM*,/,/,/
Cc1ccc(Nc2nc(-c3ccc(C)cc3C)cs2)cc1,/,/,6.3µM*,/
Cn1c(=O)[nH]c(=O)c2c1nc(NCCN1CCOCC1)n2Cc1ccc(F)cc1,/,/,32%,/
COCCCN1C(=O)C(=O)/C(=C(/O)c2ccc(C)cc2)C1c1ccccc1 (stereo not given),-14%,-6%,7.1µM*,0%
COC(=O)Cc1c(C)c2cc3c(c(C)c2oc1=O)OCN(CCc1ccc(F)cc1)C3,28µM*,/,-75%,6%
CCOc1ccc(S(=O)(=O)n2ccnc2)cc1C(C)(C)C,/,/,16%,/
COCCSc1ccccc1C(=O)Nc1cc(C)on1,?,?,?,-5%
O=C(Nc1cccc(C(F)(F)F)c1)Nc1cc(Cl)ccc1C(=O)O,22µM*,/,/,50µM*
C/C(CC(=O)NC(C)(C)C)=N\NC(=O)c1ccccc1N,-3%,24µM*,11%,-17%
O=C(NCCc1ccc(C(F)(F)F)cc1)C12CC3CC(CC(Cl)(C3)C1)C2,/,/,-4%,/
Cc1c(C(=O)Nc2ccc(F)cc2)cn2c(nc3ccccc32)c1C#N,4%,4%,1%,3%
Cc1nn(C)cc1C(=O)Nc1cc(Oc2ccc(Cl)cc2)cc([N+](=O)[O-])c1,-24%,27µM*,-26%,-16%
c1cncc(-c2nn3c(Cn4nnc5ccccc54)nnc3s2)c1,-2%,17µM*,?,?
Cc1ccc(CN2CCC[C@]3(N[C@H](c4ccc(C(F)(F)F)cc4)[C@@H]4C(=O)N(Cc5ccccc5)C(=O)[C@@H]43)C2=O)cc1,/,6%,8.9µM*,/
COc1ccccc1-c1nc(N(C)Cc2ccco2)c2ccccc2n1,-9%,/,?,?
COc1ccccc1CCC(=O)N1CCC2(CC1)NC(=O)N(c1ccccc1)N2,/,/,2µM*,/
COc1ccc(CN2CCC3(C2)C(=NC2CCCCC2)NC(=O)N3c2cccc(OC)c2)cc1 (stereo not given),/,/,3%[6.33 µM],/
SMILES,GCN5L2 inh,PLK1 PBD inh,ALOX12 inh,VDR inh
Oc1ccc(/C=N/Nc2ccnc3cc(Cl)ccc23)cc1O,-21%,-12%,?,-7%
CCN(Cc1ccncc1)Cc1c(O)ccc2ccccc12,-6%,2.7µM*,?,-26%
C=CCNC(=S)Nc1ccc(F)cc1Cl,/,/,53%,/
COc1cc(C(=S)N2CCOCC2)ccc1OS(=O)(=O)c1ccccc1[N+](=O)[O-],-1%,15µM*,-17%,-20%
Cc1ccc2c(c1)C(=O)C(=O)N2Cc1ccc(Cl)cc1,-3%,?,?,25µM*
O=c1[nH]cccc1NS(=O)(=O)c1ccccc1Cl,/,/,35µM*,/
C=CCOc1ccccc1N,/,/,5.6µM*,/
O=C(CSc1ccccc1)OCc1cc(=O)n2nc(C3CC3)sc2n1,/,/,-7%,/
ClCCCNC1C2CC3CC(C2)CC1C3 (stereo not given),/,/,-18%,/
CC1CCN(Cc2ccc(CNc3ccc(C#N)cn3)cc2)CC1,/,/,-11%,/

# Bioassay records as filed in PubChem BioAssay.
